Experiment [1] can be described thus: Nuclear factor erythroid 2-related factor 2/antioxidant responsive element (Nrf2/ARE) small molecule agonists: qHTS cell viability counter screen in human keratinocytes (AID 1919968; active means well fitted curve in the direction sought with a large enough effect in the repeat runs; an effect the other way counts as inactive or inconclusive; further: nearly all actives have a fitted effect of over 55% in size). The method in brief: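 Cells of the KeratinoSens line were plated at 1,500 per well and left for 5 h before compound transfer from DMSO stocks. After a 23 h incubation (37 C, 5% CO2), CellTiter-Fluor was added. Signal was taken as fluorescence intensity 1 h later.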
(In general: Quantitative high-throughput screening tests each substance at several concentrations.)

Experiment [2] can be described thus: Nuclear factor erythroid 2-related factor 2/antioxidant responsive element (Nrf2/ARE) small molecule agonists: luciferase reporter gene qHTS assay in human keratinocytes (AID 1919969; further: nearly all actives have a fitted effect of over 35% in size; further: potency means the concentration at half of the fitted maximal effect). (In general: Reporter assays use an easily measured gene product as a stand-in for the process of interest.)
Experiment [3] has as its target Gonadotropin-releasing hormone receptor (Homo sapiens) (UniProt P30968). As to the kind of experiment: Human gonadotropin-releasing hormone receptor (GnRHR) small molecule agonists, calcium flux assay in GnRHR-HEK293 cells (AID 1920063). Further: nearly all actives have a fitted effect of over 35% in size. Summed up:
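Compounds dissolved in DMSO are pin-transferred onto dye-loaded GnRHR-HEK293 cells, which were seeded 18 h before at 37 C/5% CO2. Calcium signal is read as fluorescence intensity at 1 s intervals for 3 min.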
In general terms: Calcium assays in cells follow changes in intracellular calcium, usually with a dye or a luminescent sensor.

In experiment [4] the target is KiSS-1 receptor (Homo sapiens) (UniProt Q969F8). In words: Human kisspeptin (KISS1R) small molecule agonists, calcium flux assay in KISS1R-HEK293 cells (AID 1920064; active means well fitted curve in the direction sought with a large enough effect in the repeat runs; an effect the other way counts as inactive or inconclusive). The method in brief:
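Cell line: HEK293, stable human KISS1R. Dye loading 1 h at 37 C after 18 h culture. Read: kinetic fluorescence, 480/540 nm, 3 min at 1 s intervals.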

Experiment [5] in a line: G protein-coupled receptor (GPCR) small molecule agonists, calcium flux assay: HEK293 wild type cell line counter screen (AID 1920065). The method in brief:
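Tox21 10K compounds, 15 concentrations each in triplicate, pin-transferred in DMSO onto dye-loaded cells; kinetic read at 480/540 nm for 3 min, 1 s intervals.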

Experiment [6] can be described thus: p53 small molecule agonists, cell-based qHTS assay with human liver microsomes (AID 1963577).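 Further: p53 response element beta-lactamase reporter cells with liver microsomes plus NADPH.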 Summed up:
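p53RE-bla cells; 5 h settle, 37 C/5% CO2; cpd + HLM 0.5 mg/mL + NADPH 0.5 mg/mL (final); 16 h 37 C; LiveBLAzer 2 h RT dark; fluorescence readout.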

Experiment [7] is described as follows: p53 small molecule agonists, cell-based qHTS assay with rat liver microsomes (AID 1963578). Summed up:
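Rat liver microsome activation: microsomes 0.5 mg/mL, NADPH 0.5 mg/mL final; p53RE-bla cells, 16 h 37 C; LiveBLAzer readout, 2 h RT dark.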

Experiment [8] can be described thus: p53 small molecule agonists, cell-based qHTS assay with rat liver microsomes: qHTS cell viability counter screen (AID 1963580). Further: nearly all actives have a fitted effect of over 45% in size. The method in brief:
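Cytotoxicity counter screen: intracellular ATP read by CellTiter-Glo luminescence in the p53 reporter wells. HCT-116 p53RE-bla cells were treated for 16 h at 37 C alongside rat liver microsomes and NADPH, each 0.5 mg/mL final.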

Experiment [9] in a line: p53 small molecule agonists, cell-based qHTS assay: qHTS cell viability counter screen (AID 1963581). Further: nearly all actives have a fitted effect of over 45% in size. The method in brief:
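ATP content measured by luminescence in HCT-116 p53RE-bla cells treated 16 h at 37 C, same wells as the reporter screen.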

Experiment [10] in a line: p53 small molecule agonists, cell-based qHTS assay (AID 1963582; active means well fitted activation curve with a large enough effect in the signal ratio in the repeat runs, not every such curve was filed as active; the % refers to the signal ratio). The method in brief:
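16 h compound exposure (37 C) of p53 response element–bla cells, preceded by 5 h recovery at 37 C/5% CO2; read-out via LiveBLAzer B/G FRET substrate, 2 h RT, fluorescence intensity.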

Experiment [11] addresses 5-hydroxytryptamine receptor 2A (Homo sapiens) (UniProt P28223). As to the kind of experiment: 5-hydroxytryptamine receptor 2A (HTR2A) small molecule antagonists, cell-based qHTS assay (AID 1963586). Further: nearly all actives have a fitted effect of over 45% in size. Summed up: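 CHO cells stably expressing human HTR2A were plated for 18 h at 37 C, then loaded with calcium dye for 1 h. Compounds were preincubated 5 min at room temperature before DOI (4 nM solution) was added. Kinetic fluorescence was read for 3 min.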

For experiment [12], the target named is Muscarinic acetylcholine receptor M1 (Homo sapiens) (UniProt P11229). In words: Cholinergic receptor muscarinic 1 (CHRM1) small molecule antagonists, cell-based qHTS assay (AID 1963588). Further: nearly all actives have a fitted effect of over 40% in size. Summed up:
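Compounds were tested at 15 concentrations in three independent runs. Dye-loaded CHRM1-CHO cells were exposed 5 min at room temperature before stimulation by acetylcholine added at 50nM. Intracellular calcium was read kinetically on FDSS for 3 min.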

Experiment [13] has the same target. As to the kind of experiment: Cholinergic receptor muscarinic 1 (CHRM1) small molecule agonists, cell-based qHTS assay (AID 1963589). Further: nearly all actives have a fitted effect of over 35% in size. Further: potency means the concentration at half of the fitted maximal effect. Summed up: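 Homogeneous fluorescence calcium flux, agonist mode. Human M1-expressing CHO cells; compound dosed at 15 concentrations, three independent runs; signal sampled every 1 sec.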
In experiment [14] the target is Beta-2 adrenergic receptor (Homo sapiens) (UniProt P07550). In words: Adrenergic beta2 receptor (ADRB2) small molecule antagonists, cell-based qHTS assay (AID 1963592). Further: series mostly up to about 92 µM; nearly all actives have a fitted effect of over 50% in size. The method in brief:
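Assay format: CHO-ADRB2 cells, 18-20hr seeding at 37C/5% CO2, then compound plus 1nM isoproterenol agonist mix for 0.5hr RT. Homogeneous time-resolved fluorescence cAMP detection after 1hr, expressed as 665/615 nm ratio.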

Experiment [15] deals with D(2) dopamine receptor (Homo sapiens) (UniProt P14416). In words: Dopamine D2 receptor (DRD2) small molecule agonists, cell-based qHTS assay (AID 1963594). Further: nearly all actives have a fitted effect of over 35% in size. The method in brief:
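cAMP accumulation in DRD2-HEK293 cells measured by HTRF after 1 h detection; compounds added 10 min before NKH477 (200nM […]) forskolin-analogue stimulation, 30 min at room temperature, with Ro20-1724 present at 0.1 mM final.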

Experiment [16] shares this target. In words: Dopamine D2 receptor (DRD2) small molecule antagonists, cell-based qHTS assay (AID 1963595; active means well fitted inhibition curve with a large enough effect in the signal ratio in the repeat runs, with a control signal flat; the % refers to the signal ratio). Summed up:
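Stable D2 receptor HEK293 line, 24 h after seeding. Compound preincubated 10 min, then quinpirole (12 nM) with forskolin analogue NKH477 (200 nM), 30 min, room temperature. Detection by time-resolved FRET of cAMP.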

Experiment [17] in a line: cAMP Responsive Elements (CRE) small molecule antagonists, cell-based qHTS assay (AID 1963591; active means well fitted inhibition curve with a large enough effect in the signal ratio in the repeat runs, not every such curve was filed as active; the % refers to the signal ratio). Summed up: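 First, CRE-bla HEK293T cells settled 18 h at 37 C. Next, compound and 0.25 uM final NKH477 were applied for 3 h. Last, LiveBLAzer B/G substrate was loaded for 2 h at room temperature.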
For experiment [18], the target named is 5-hydroxytryptamine receptor 2A (Homo sapiens) (UniProt P28223). In words: 5-hydroxytryptamine receptor 2A (HTR2A) small molecule agonists, cell-based qHTS assay (AID 1963587). Further: nearly all actives have a fitted effect of over 30% in size. Summed up:
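Kinetic calcium-flux fluorescence (2 min, 1 sec intervals) after compound addition in agonist mode. HTR2A-CHO cells were cultured 18 h, then dye-loaded 1 h at 37 C.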

The nature of experiment [19]: cAMP Responsive Elements (CRE) small molecule agonists, cell-based qHTS assay (AID 1963590). The method in brief: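 HEK 293T cells stably bearing CRE-bla were plated at 2,000 cells per well and rested 18 h. Compounds, positive controls or DMSO were added for 3 h at 37 C. LiveBLAzer B/G substrate was then loaded for 2 h at room temperature.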

Records with an inconclusive call do not appear. Active and inactive are the calls of the source. Unless noted, the call rests on the fitted dose curve.

For eight compounds, Potency and outcome results are on record in PubChem BioAssay (Tox21).

Muscarinic acetylcholine receptor M1 (Homo sapiens), sequence (P11229 whole entry, looked up): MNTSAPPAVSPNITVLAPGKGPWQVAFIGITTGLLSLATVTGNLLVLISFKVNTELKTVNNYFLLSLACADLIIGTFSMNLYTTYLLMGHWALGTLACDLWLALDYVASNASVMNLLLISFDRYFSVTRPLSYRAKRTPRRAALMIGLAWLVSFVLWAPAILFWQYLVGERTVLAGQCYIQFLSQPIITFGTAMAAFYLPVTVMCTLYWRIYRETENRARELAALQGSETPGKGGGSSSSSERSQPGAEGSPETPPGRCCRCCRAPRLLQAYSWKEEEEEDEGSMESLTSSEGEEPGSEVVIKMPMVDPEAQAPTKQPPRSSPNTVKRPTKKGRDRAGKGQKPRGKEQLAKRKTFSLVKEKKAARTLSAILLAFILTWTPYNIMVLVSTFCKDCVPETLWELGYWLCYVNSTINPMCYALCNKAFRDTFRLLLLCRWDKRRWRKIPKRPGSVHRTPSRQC
Beta-2 adrenergic receptor (Homo sapiens), sequence (P07550 whole entry, looked up): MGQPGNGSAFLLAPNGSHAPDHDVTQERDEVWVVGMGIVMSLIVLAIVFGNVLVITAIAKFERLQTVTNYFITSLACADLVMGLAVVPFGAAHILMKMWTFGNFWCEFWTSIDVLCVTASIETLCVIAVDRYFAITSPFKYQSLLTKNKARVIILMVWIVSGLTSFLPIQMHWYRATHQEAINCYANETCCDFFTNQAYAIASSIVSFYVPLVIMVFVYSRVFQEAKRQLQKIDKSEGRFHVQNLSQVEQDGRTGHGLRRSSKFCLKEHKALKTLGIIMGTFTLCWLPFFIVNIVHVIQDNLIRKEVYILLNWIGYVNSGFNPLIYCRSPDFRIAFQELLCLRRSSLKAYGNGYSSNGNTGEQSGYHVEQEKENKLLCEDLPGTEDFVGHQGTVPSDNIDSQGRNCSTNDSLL
Gonadotropin-releasing hormone receptor (Homo sapiens), sequence (P30968 whole entry, looked up): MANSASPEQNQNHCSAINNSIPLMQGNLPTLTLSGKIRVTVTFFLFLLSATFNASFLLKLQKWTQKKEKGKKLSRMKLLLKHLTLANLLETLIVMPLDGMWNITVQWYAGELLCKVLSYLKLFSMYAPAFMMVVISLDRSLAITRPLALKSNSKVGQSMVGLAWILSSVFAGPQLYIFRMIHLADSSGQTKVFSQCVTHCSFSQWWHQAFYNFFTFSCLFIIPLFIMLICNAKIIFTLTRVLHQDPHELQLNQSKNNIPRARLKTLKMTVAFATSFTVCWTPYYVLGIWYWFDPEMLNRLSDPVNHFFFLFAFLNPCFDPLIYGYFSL
KiSS-1 receptor (Homo sapiens), sequence (Q969F8 whole entry, looked up): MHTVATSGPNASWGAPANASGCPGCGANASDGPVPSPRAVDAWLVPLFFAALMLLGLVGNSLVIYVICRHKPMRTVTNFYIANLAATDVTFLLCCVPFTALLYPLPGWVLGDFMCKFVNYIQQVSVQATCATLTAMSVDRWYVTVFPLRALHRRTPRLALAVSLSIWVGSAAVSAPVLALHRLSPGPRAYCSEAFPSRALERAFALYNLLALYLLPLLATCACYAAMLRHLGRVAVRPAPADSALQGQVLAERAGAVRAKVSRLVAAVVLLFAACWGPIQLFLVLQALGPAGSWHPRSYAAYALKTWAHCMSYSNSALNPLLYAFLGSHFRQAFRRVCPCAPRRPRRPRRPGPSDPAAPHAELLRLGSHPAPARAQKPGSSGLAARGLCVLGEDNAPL
D(2) dopamine receptor (Homo sapiens), sequence (P14416 whole entry, looked up): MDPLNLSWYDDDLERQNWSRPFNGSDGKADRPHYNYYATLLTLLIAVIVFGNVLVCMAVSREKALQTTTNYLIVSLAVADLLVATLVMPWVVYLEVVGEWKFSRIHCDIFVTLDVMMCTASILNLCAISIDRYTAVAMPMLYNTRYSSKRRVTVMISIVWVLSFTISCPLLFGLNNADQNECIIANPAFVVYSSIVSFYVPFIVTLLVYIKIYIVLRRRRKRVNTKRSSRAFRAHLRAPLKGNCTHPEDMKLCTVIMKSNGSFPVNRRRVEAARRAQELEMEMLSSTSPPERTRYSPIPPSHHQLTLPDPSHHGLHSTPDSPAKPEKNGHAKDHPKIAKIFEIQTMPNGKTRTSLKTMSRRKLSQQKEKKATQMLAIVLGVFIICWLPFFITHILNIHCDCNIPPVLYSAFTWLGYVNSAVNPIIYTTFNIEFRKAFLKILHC
5-hydroxytryptamine receptor 2A (Homo sapiens), sequence (P28223 whole entry, looked up): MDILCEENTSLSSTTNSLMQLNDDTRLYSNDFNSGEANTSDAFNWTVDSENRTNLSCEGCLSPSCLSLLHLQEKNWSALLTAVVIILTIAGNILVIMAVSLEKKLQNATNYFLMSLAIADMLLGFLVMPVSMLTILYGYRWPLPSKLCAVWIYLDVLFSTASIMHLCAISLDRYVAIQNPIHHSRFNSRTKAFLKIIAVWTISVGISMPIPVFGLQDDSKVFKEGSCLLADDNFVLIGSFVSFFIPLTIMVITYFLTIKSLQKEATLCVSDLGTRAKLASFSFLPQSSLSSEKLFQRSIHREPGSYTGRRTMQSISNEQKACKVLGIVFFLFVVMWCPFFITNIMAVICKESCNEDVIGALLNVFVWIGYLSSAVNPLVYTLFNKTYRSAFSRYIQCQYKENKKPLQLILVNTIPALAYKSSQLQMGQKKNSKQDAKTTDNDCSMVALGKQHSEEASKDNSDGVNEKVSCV

Take `CC(C)c1ccc2oc3nc(N)c(C(=O)O)cc3c(=O)c2c1`: the Potency result in experiment [1], in experiment [3], in experiment [6], in experiment [7], in experiment [8] and in experiment [9] was “inactive” throughout. In addition, the Potency result in experiment [10], in experiment [11], in experiment [12], in [13], in [14] and in experiment [15] was “inactive” throughout. In addition, the Potency entry in experiment [16] is “inactive”. The Potency in [2] was 0.944 µM (active). For the same compound, the result in experiment [4] and in [5] was inactive.

As for `O=C(Nc1ccccc1)c1ccccc1O`, the Potency entry in [1], in [3], in experiment [6], in experiment [7], in experiment [8] and in experiment [9] was “inactive” throughout. In addition, the Potency result in [10], in experiment [11], in [13], in experiment [17], in experiment [14] and in [15] was “inactive” throughout. Besides, the Potency result in experiment [16] is “inactive”. The Potency in experiment [2] was 61.1 µM (active). For the same compound, the result in experiment [4] and in experiment [5] was inactive.

Regarding `O=C(OCc1ccccc1)C(=O)OCc1ccccc1`, the Potency entry in experiment [1], in experiment [2], in experiment [3], in experiment [6], in experiment [7] and in experiment [8] was “inactive” throughout. The Potency entry in experiment [9], in experiment [10], in experiment [18], in experiment [12], in experiment [13] and in experiment [19] was “inactive” each time. Further, the Potency entry in [17], in experiment [15] and in experiment [16] was “inactive” in each case. Moreover, the outcome in [4] and in experiment [5] was inactive.

Consider `Nc1c(Cl)cc(Cl)cc1Cl`, for which the Potency result in [1], in experiment [2], in experiment [3], in experiment [6], in [7] and in experiment [8] was “inactive” throughout. Further, the Potency entry in [9], in [10], in experiment [11], in experiment [18], in [19] and in experiment [17] was “inactive” in each case. Also, the Potency result in [14], in experiment [15] and in experiment [16] was “inactive” in each case. The outcome in experiment [4] and in experiment [5] was inactive. The Potency in experiment [13] is 8.58 µM (active).

On to `Clc1cc(Cl)cc(Cl)c1`, for which the Potency entry in experiment [1], in [2], in experiment [3], in [6], in [7] and in experiment [8] was “inactive” throughout. Further, the Potency result in experiment [9], in experiment [10], in [18], in experiment [12], in experiment [13] and in [17] was “inactive” each time. Further, the Potency entry in experiment [14], in [15] and in experiment [16] was “inactive” in each case. Besides, the result in experiment [4] and in experiment [5] was inactive.

Regarding `CCCCCCCC/C=C/C(=O)O`, the Potency result in experiment [1], in experiment [2], in [3], in experiment [6], in [7] and in experiment [8] was “inactive” throughout. Further, the Potency result in [9], in [10], in experiment [11], in [18], in experiment [12] and in experiment [13] was “inactive” throughout. The Potency entry in experiment [17], in experiment [14], in experiment [15] and in experiment [16] was “inactive” throughout. In addition, the outcome in experiment [4] and in experiment [5] was inactive.

On to `CC(N)C12CC3CC(CC(C3)C1)C2` (stereo unspecified), for which the Potency entry in experiment [1], in [2], in experiment [3], in experiment [6], in experiment [7] and in experiment [8] was “inactive” in each case. Also, the Potency entry in experiment [9], in experiment [10], in experiment [19], in experiment [17], in experiment [14] and in experiment [16] was “inactive” each time. The outcome in experiment [4] and in [5] was inactive.

Turning to `CC(C(=O)O)c1ccc(CC2CCCC2=O)cc1` (stereo unspecified), the Potency entry in [1], in experiment [2], in experiment [3], in experiment [6], in [7] and in experiment [8] was “inactive” throughout. The Potency entry in experiment [9], in experiment [10], in experiment [19], in [17], in experiment [14] and in [15] was “inactive” throughout. Also, the Potency result in experiment [16] is “inactive”. Moreover, the result in [4] and in experiment [5] was inactive.
